This passage reports growth results from PubChem BioAssay (NCI).

Each structure is given as a SMILES string. About 83,000 compounds went through this panel and 20% of them were active in at least one assay; those are over-represented in the sample as a whole.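 Growth was measured after 48 h exposure to one concentration of compound in 96-well plates. Values under 10 count as active.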 Unmarked numbers belong to inactive results. Calls of active or inactive are those of the source.

Common to all, as to assay: NCI-60 one-dose screen, 48 h (100 = growth as untreated, 0 = no growth, -100 = all killed)
Conditions in all cases: 10 µM unless noted

Experiment [1] concerns NCI-H23 lung.
In experiment [2] the test system is NCI-H226 lung.
Experiment [3] deals with NCI-H322M lung.
In experiment [4] the test system is HOP-62 NSCLC.
Experiment [5] deals with NCI-H460 lung.
Experiment [6] has as its system HOP-92 NSCLC.
Experiment [7] deals with NCI-H522 lung.
Experiment [8] has as its system A549/ATCC NSCLC.
Experiment [9] concerns 786-0 renal.
Experiment [10] deals with COLO 205 colon.
For experiment [11], the system named is DU-145 prostate.
For experiment [12], the system named is K-562 leukemia.
Experiment [13] has as its system MALME-3M melanoma.
Experiment [14] concerns MDA-MB-231 breast.
In experiment [15] the test system is RXF 393 renal.
Experiment [16] relates to SF-268 CNS.
In experiment [17] the test system is SF-295 CNS.
The subject of experiment [18] is SF-539 CNS.
Experiment [19] has as its system UACC-257 melanoma.
Experiment [20] concerns M14 melanoma.

On to `COc1cc2c(cc1-c1c(C)noc1C)ncc1nc(C3CCCCC3)n([C@@H](C)COC(F)F)c12`, for which the growth in experiment [1] was 56.8%; in experiment [2] it was 55.5%; in experiment [3], 41.9%; in [4] it was 28.6%; in experiment [5] it was 53%; in experiment [6], 27.7%. Also, the growth was 26.2% in experiment [7]; 33.2% in [8]; 42.8% in experiment [9]; 9.21% (active) in experiment [10]; 61% in experiment [11]; 24.2% in experiment [12]. For the same compound, the growth in experiment [13] was 72.1%; in experiment [14], 41%; in [15], 52.2%; in [16] it was 55.6%; in [17], 45.3%; in experiment [18], 31.6%. The growth in [19] was 28.2%; in [20] it was 34.7%.
`Nc1ccccc1NC(=O)c1ccc(CN2CCC/C(=C\c3ccccn3)C2=O)cc1`: the growth in experiment [1] was 29.3%; in experiment [2] it was 52.8%; in experiment [3] it was 39.8%; in experiment [4], 41.8%; in experiment [5] it was 17.9%; in [6], 46%. Besides, the growth in [7] was 21.1%; in experiment [8] it was 26.2%; in [9], 44.5%; in experiment [10], 1.53% (active); in experiment [11], 45.9%; in [12] it was 9.55% (active). Further, the growth in [13] was 20.9%; in experiment [14], 45.3%; in experiment [15], 2.96% (active); in experiment [16], 25%; in [17], -2.97% (active); in experiment [18], 27.4%. In addition, the growth was 26.3% in experiment [19] and 12.3% in experiment [20].
In the case of `COC(=O)[C@]12CC[C@@H](C)[C@H](C)[C@@H]1C1=CC[C@@H]3[C@@]4(C)CC(=O)[C@H](OC(=O)c5ccco5)[C@@]5(C)COC(=C45)C[C@@]3(C)[C@]1(C)CC2`, the growth in [1] was 33.5%; in experiment [2], 23.6%; in experiment [3], 53.7%; in [4], 34.4%; in [5], 9.59% (active); in experiment [6], 60.6%. The growth in [7] is 26.9%; in experiment [8], 25%; in experiment [9], 6.39% (active); in [10], -40.6% (active); in [11], 37.9%; in experiment [12], 23.7%. The growth was 21.9% in [13]; 40.4% in experiment [14]; 44.5% in experiment [15]; 40.7% in experiment [16]; 35.6% in [17]; 39% in experiment [18]. Also, the growth in experiment [20] is 22.2%.
As to `COc1cnc2c(c1)C(=O)c1c-2n(CCCNC2=NCCS2)c(=O)c2cc([N+](=O)[O-])ccc12`, the growth in experiment [1] is -47.1% (active); in [2] it was 8.43% (active); in [3], -19.6% (active); in experiment [4], -59.6% (active); in experiment [5] it was -81.9% (active); in experiment [6], 24.9%. Also, the growth is 22.8% in [7]; -77.2% (active) in experiment [8]; -93% (active) in experiment [9]; -67.1% (active) in experiment [10]; -74.7% (active) in [11]; -14.9% (active) in [12]. Besides, the growth was -60.6% (active) in experiment [13]; -58.4% (active) in experiment [14]; -2.16% (active) in experiment [15]; -39.4% (active) in experiment [16]; 11.7% in experiment [17]; -66.5% (active) in [18]. Also, the growth in experiment [19] is 35.4%; in experiment [20] it was -73.5% (active).
Turning to `CCN(CC)C(=O)CCCCCn1c2ccccc2c2c3c(c4c5ccccc5[nH]c4c21)C(=O)N(O)C3=O`, the growth in experiment [1] is 46.8%; in experiment [2], 69.9%; in experiment [3], 81.8%; in experiment [4], -26.4% (active); in experiment [5], 53.1%; in [6], 78.5%. In addition, the growth was -66.5% (active) in experiment [7]; 87.2% in experiment [8]; 78.1% in [9]; -7.19% (active) in [10]; 69% in experiment [11]; 40.8% in experiment [12]. In addition, the growth is 102% in [13]; 42.9% in experiment [14]; 45.6% in experiment [15]; 51.6% in [16]; 62.5% in [17]; 39.7% in experiment [18]. The growth in experiment [20] was 53.9%.
With `COc1cccc(-c2nn(-c3ccccc3)cc2-c2ccnc(NCCNS(=O)(=O)c3cccc(F)c3)c2)c1`, the growth in [1] is 38.4%; in experiment [2] it was 39.3%; in experiment [3], 59%; in experiment [4], 55.3%; in experiment [5], 24.2%; in [6], 22.3%. In addition, the growth in experiment [7] was 3.7% (active); in [8], 24.8%; in experiment [9], 25.9%; in [10], 16.6%; in experiment [11], 58%; in experiment [12], 11.9%. In addition, the growth was 78.2% in experiment [13]; 9.24% (active) in experiment [14]; 44.1% in experiment [15]; 48.1% in experiment [16]; 13.2% in [17]; 52.3% in experiment [18]. The growth in experiment [20] is 27.2%.
For the compound `COc1cc(-c2cc3ncccc3c3[nH]c(=O)c4cccnc4c23)cc(OC)c1OC`, the growth is 44.5% in [1]; 28.3% in experiment [2]; 52.6% in [3]; 30.3% in experiment [4]; 8.58% (active) in experiment [5]; 30.6% in experiment [6]. The growth is 34.3% in experiment [7]; 23.8% in experiment [8]; 24.7% in experiment [9]; -18.6% (active) in experiment [10]; 14.1% in experiment [11]; 10.5% in experiment [12]. For the same compound, the growth in experiment [13] is 55.4%; in [14], 36.7%; in [15], -3.08% (active); in [16], 51.2%; in experiment [17], 12.6%; in experiment [18], 5.37% (active). The growth in [19] is 51.5%; in experiment [20] it was 12.8%.
Consider `CCOC(=O)C/C(=C\c1ccccc1)C(C)=O`, for which the growth is 104% in [1]; 98.7% in experiment [2]; 114% in [3]; 73.4% in experiment [4]; 112% in [5]; 92.2% in [6]. The growth in [7] was 76.7%; in [8], 67.4%; in [9], 101%; in experiment [10] it was 102%; in experiment [11], 109%; in [12], 87.6%. Also, the growth in experiment [13] was 105%; in [14] it was -43.5% (active); in experiment [15], 115%; in experiment [16], 102%; in experiment [17] it was 98.5%; in experiment [18], 105%. Further, the figures for the growth in experiment [19] and in experiment [20] were 82.8% and 91.9%, respectively.
